Test [1] in a line: antimalarial activity against Dd2 strain (AID 2302;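 active = growth inhibition above 50% at the single 2 µM test dose, taken to imply half-maximal potency below 2 µM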;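 note: 0% = DMSO untreated growth and 100% = chloroquine plus artemisinin killed control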). The conditions noted are these: P. falciparum Dd2 in RBCs, LDH growth readout, 72 h; at 2 µM; active compounds read high.
Test [2] is described as follows: human hepatoma cell viability loss – ATP luminescence, cytotoxicity control for P. falciparum antimalarial project, primary screen (AID 2303;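 active = inhibition above 50%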;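 note: 0% = DMSO wells and 100% = digitonin-killed cells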). The conditions noted are these: HepG2 viability, 24-48 h, at 10 µM, active compounds read high.
The target in test [3] is L-lactate dehydrogenase (Plasmodium falciparum (isolate CDC / Honduras)) (UniProt Q27743). In words: PfLDH activity inhibition – cell lysate, 3D7 strain, counter-screen for P. falciparum growth inhibition project (AID 2304).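 Note: 0% = vehicle and 100% = reference inhibitor.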 The conditions noted are these: P. falciparum 3D7 crude extract, LDH APAD/NBT absorbance; at 2 µM; active compounds read high.
Test [4] in a line: inhibition of 3D7 malaria parasite growth – strain 3D7 (AID 2306).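 Note: 0% = DMSO wells and 100% = chloroquine plus artemisinin control wells.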 The conditions noted are these: P. falciparum 3D7 erythrocytic growth, LDH absorbance, 72 h; at 2 µM; active compounds read high.
In test [5] the target is Calcium-dependent protein kinase 1 (Plasmodium falciparum (isolate 3D7)) (UniProt P62344). In words: PfCDPK1 kinase inhibitors, biochemical, TCAMS library (AID 1159585; cut-off not given, nearly all actives have IC50 up to about 0.98 µM;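 note: inhibitors leave more ATP so luminescence rises with inhibition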). The conditions noted are these: recombinant PfCDPK1, Kinase-Glo ATP depletion luminescence. Background: Kinase-Glo measures the ATP left after a reaction by luminescence.
The target of test [6] is Plasmodium falciparum protein kinase 6 (PK6, PF3D7_1337100) (UniProt Q8IDW1). Briefly: PfPK6 kinase inhibitors, biochemical, TCAMS library (AID 1159586). As to conditions: recombinant PfPK6, Kinase-Glo ATP depletion luminescence.
The target of test [7] is Protein kinase 7 (PK7), Plasmodium falciparum 3D7 (PF3D7_0213400) (UniProt Q7YTF7). In words: inhibition of Plasmodium PK7 catalytic activity – biochemical, TCAMS antimalarial set, Kinase-Glo luminescence (AID 1159587). As to conditions: recombinant PfPK7, Kinase-Glo ATP depletion luminescence.
The target of test [8] is Calcium-dependent protein kinase 4 (Plasmodium falciparum (isolate 3D7)) (UniProt Q8IBS5). In words: PfCDPK4 kinase inhibitors, biochemical, TCAMS library (AID 1159588; cut-off not given, nearly all actives have IC50 up to about 0.91 µM). As to conditions: recombinant PfCDPK4, Kinase-Glo ATP depletion luminescence.

The structures appear in SMILES notation. Values without a mark were called inactive. For some of these results: Entries with a potency or affinity are not part of this list. Calls of active or inactive are those of the source. Unless noted, the rule behind the calls is not given here.

Sequence of Calcium-dependent protein kinase 4 (Plasmodium falciparum (isolate 3D7)) (Q8IBS5 whole entry, looked up): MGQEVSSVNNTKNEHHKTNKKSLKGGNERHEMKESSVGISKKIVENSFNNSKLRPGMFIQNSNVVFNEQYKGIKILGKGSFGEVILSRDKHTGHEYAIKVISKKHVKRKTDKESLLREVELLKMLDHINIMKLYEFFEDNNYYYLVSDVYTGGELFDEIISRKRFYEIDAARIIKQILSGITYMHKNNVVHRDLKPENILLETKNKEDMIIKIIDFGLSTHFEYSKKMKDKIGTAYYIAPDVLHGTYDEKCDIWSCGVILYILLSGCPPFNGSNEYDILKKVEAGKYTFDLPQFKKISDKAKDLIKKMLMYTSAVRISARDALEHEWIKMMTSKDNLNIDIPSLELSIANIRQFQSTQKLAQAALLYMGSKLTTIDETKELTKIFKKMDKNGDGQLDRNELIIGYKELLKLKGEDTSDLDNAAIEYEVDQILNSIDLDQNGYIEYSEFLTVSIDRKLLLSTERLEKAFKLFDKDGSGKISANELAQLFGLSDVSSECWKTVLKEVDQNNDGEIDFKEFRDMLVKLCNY
Sequence of L-lactate dehydrogenase (Plasmodium falciparum (isolate CDC / Honduras)) (Q27743 whole entry, looked up): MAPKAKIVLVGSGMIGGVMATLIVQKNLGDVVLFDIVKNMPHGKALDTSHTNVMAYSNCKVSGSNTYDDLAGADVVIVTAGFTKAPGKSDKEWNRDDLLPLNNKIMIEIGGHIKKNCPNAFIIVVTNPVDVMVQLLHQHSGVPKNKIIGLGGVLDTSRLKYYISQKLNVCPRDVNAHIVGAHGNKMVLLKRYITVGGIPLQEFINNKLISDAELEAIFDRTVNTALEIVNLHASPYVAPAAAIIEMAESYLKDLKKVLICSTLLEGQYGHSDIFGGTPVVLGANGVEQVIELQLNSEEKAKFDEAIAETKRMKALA
Sequence of Plasmodium falciparum protein kinase 6 (PK6, PF3D7_1337100) (Q8IDW1 1-305): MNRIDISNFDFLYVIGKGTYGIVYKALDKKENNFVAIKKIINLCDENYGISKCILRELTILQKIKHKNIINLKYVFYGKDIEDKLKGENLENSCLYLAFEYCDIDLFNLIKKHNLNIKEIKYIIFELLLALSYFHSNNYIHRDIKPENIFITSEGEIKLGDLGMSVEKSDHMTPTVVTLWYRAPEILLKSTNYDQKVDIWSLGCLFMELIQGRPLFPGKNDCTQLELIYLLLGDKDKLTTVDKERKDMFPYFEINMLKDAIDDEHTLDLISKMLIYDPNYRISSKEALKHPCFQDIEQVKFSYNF
Sequence of Protein kinase 7 (PK7), Plasmodium falciparum 3D7 (PF3D7_0213400) (Q7YTF7 1-343): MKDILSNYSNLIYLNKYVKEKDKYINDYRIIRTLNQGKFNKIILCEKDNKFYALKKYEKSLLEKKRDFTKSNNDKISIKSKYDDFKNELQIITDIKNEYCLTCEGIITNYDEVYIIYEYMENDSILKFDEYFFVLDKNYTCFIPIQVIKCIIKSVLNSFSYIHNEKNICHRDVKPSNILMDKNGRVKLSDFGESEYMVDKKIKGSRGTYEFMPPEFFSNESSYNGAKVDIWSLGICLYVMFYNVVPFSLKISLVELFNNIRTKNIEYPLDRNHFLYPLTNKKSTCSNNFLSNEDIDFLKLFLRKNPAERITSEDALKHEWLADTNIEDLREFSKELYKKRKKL
Sequence of Calcium-dependent protein kinase 1 (Plasmodium falciparum (isolate 3D7)) (P62344 whole entry, looked up): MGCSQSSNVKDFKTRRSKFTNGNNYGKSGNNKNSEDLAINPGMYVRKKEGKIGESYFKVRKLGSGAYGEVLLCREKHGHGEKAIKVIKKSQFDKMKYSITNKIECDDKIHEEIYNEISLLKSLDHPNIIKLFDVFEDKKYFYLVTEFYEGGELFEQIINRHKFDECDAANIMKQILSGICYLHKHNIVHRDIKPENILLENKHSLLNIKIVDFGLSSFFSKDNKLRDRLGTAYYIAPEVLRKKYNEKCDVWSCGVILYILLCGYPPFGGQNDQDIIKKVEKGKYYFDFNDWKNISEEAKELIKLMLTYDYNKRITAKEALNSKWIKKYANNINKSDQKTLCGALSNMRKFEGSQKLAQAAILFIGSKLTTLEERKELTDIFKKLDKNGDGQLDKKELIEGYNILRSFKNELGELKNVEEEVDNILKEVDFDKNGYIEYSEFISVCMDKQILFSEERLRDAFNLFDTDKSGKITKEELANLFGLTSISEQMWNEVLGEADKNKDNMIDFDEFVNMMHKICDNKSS

One may read the inhibition as the relative decrease from the control value, in per cent. In the case of `COc1ccc(CCNc2nc(NCc3ccccc3)c3cc(OC)c(OC)cc3n2)cc1OC`, the figures for the growth inhibition in test [1] and in test [4] were 91% (active) and 100% (active), respectively. Further, the inhibition in test [2] is 46%; in test [3] it was 0%. In addition, the result in test [5], in test [6], in test [7] and in test [8] was inactive.

Consider `COc1ccc2nccc([C@@H](O)CN3CCC(NC(=O)C(c4ccsc4)N4CCN(c5ccccc5)CC4)CC3)c2c1` (stereo not given in full), for which the growth inhibition in test [1] was 17%; in test [4], 95% (active). Besides, the inhibition in test [2] is 24%; in test [3] it was -8%. In addition, the result in test [5], in test [6], in test [7] and in test [8] was inactive.

Consider `Cc1ccc(CNC(=O)c2cnc(N3CCN(c4ccncc4)CC3)c(Cl)c2)cc1`, for which the growth inhibition was 6% in test [1] and 92% (active) in test [4]. In addition, the inhibition is 27% in test [2] and -3% in test [3]. For the same compound, the outcome in test [5], in test [6], in test [7] and in test [8] was inactive.

With `N#Cc1cccc(C(O)CN(Cc2ccccc2)Cc2ccccc2)c1` (stereo not given), the growth inhibition in test [1] is 100% (active); in test [4] it was 101% (active). The inhibition is 12% in test [2] and 1% in test [3]. For the same compound, the result in test [5], in test [6], in test [7] and in test [8] was inactive.

Regarding `NCCNc1ccc([N+](=O)[O-])cc1C(=O)Nc1cccc(Cl)c1`, the growth inhibition in test [1] is 7%; in test [4], 85% (active). Besides, the inhibition in test [2] is 23%; in test [3] it was 4%. Moreover, the result in test [5], in test [6], in test [7] and in test [8] was inactive.

Take `CCCOc1c(CCNCCCCNCCc2ccc3ccccc3c2OCCC)ccc2ccccc12`: the values for the growth inhibition in test [1] and in test [4] were 78% (active) and 100% (active), respectively. Further, the inhibition in test [2] is 100% (active); in test [3], 7%. For the same compound, the result in test [5], in test [6], in test [7] and in test [8] was inactive.

Regarding `N#CC1(CCCNCCc2ccc(O)cc2)CCCc2c(O)cccc21` (stereo not given), the values for the growth inhibition in test [1] and in test [4] were 3% and 95% (active), respectively. In addition, the values for the inhibition in test [2] and in test [3] were -2% and -5%, respectively. Besides, the result in test [5], in test [6], in test [7] and in test [8] was inactive.

Regarding `COc1cccc(CNC(=O)c2cccc(-c3cccc(CN4CCC(N5CCCC5)CC4)c3)n2)c1`, the growth inhibition is 76% (active) in test [1] and 100% (active) in test [4]. The inhibition in test [2] was 22%; in test [3], 1%. Further, the outcome in test [5], in test [6], in test [7] and in test [8] was inactive.

For the compound `O=C(N[C@H]1CCN(Cc2ccc(OC3CCN(Cc4ccccc4)CC3)cc2)C1)c1ccc(Cl)c(Cl)c1`, the growth inhibition is 6% in test [1] and 90% (active) in test [4]. Also, the inhibition in test [2] was 37%; in test [3], 1%. The outcome in test [5], in test [6], in test [7] and in test [8] was inactive.

On to `CCCC1CCNC(C(O)c2ccnc3ccc(OC)cc23)C1` (stereo not given), for which the growth inhibition was 78% (active) in test [1] and 98% (active) in test [4]. In addition, the inhibition was -15% in test [2] and -3% in test [3]. Also, the outcome in test [5], in test [6], in test [7] and in test [8] was inactive.

Turning to `CC(C)=CCc1c(-c2ccc(O)cc2O)oc2c3c(cc(O)c2c1=O)OC(C)(C)C=C3`, the growth inhibition is 8% in test [1] and 89% (active) in test [4]. In addition, the inhibition is 1% in test [2] and 5% in test [3]. The outcome in test [5], in test [6], in test [7] and in test [8] was inactive.

In the case of `C(=NNc1nc2ccccc2[nH]1)c1ccccc1OCc1ccccc1`, the growth inhibition is 90% (active) in test [1] and 100% (active) in test [4]. Also, the inhibition in test [2] was 15%; in test [3] it was 6%. Further, the result in test [5], in test [6], in test [7] and in test [8] was inactive.

With `COc1ccc2nc(C)cc(NN=Cc3cc(OC)c(OC)cc3OC)c2c1`, the growth inhibition in test [1] is 56% (active); in test [4], 100% (active). Also, the results for the inhibition in test [2] and in test [3] were 1% and 5%, respectively. Further, the result in test [5], in test [6], in test [7] and in test [8] was inactive.

Consider `O=C(Nc1ccc(-c2cccc(-c3nc4ccc(C(F)(F)F)cc4[nH]3)c2)cc1)c1ccncc1`, for which the results for the growth inhibition in test [1] and in test [4] were 23% and 101% (active), respectively. Further, the inhibition is 63% (active) in test [2] and -4% in test [3]. Also, the outcome in test [5], in test [6], in test [7] and in test [8] was inactive.

As for `CN1CCC(NCc2cccc(-c3cnc(NCc4ccccc4)nc3)c2)CC1`, the growth inhibition in test [1] was 67% (active); in test [4], 102% (active). For the same compound, the results for the inhibition in test [2] and in test [3] were 12% and 4%, respectively. The outcome in test [5], in test [6], in test [7] and in test [8] was inactive.

As to `Cc1ccc(NC(=O)c2cccc(CN3CCCN(Cc4cccc(O)c4)CC3)c2)cc1F`, the growth inhibition is 45% in test [1] and 99% (active) in test [4]. Also, the inhibition was 20% in test [2] and -5% in test [3]. In addition, the result in test [5], in test [6], in test [7] and in test [8] was inactive.

`Cc1nc(C)c(CC(=O)Nc2cccc(-c3cccc(-c4nc5ccc(C(F)(F)F)cc5[nH]4)c3)c2)s1`: the values for the growth inhibition in test [1] and in test [4] were 30% and 95% (active), respectively. In addition, the inhibition is 49% in test [2] and -4% in test [3]. The outcome in test [5], in test [6], in test [7] and in test [8] was inactive.

Consider `COc1ccc(CCNc2ccnc3cc(Cl)ccc23)cc1OC`, for which the growth inhibition in test [1] was 92% (active); in test [4], 101% (active). Besides, the inhibition in test [2] was 4%; in test [3] it was -7%. Also, the result in test [5], in test [6], in test [7] and in test [8] was inactive.

In the case of `COC(=O)c1ccc(OCC(C)NCC(O)c2cccc(C(F)(F)F)c2)cc1` (stereo not given), the growth inhibition in test [1] was 81% (active); in test [4], 94% (active). Besides, the figures for the inhibition in test [2] and in test [3] were 6% and -2%, respectively. Also, the outcome in test [5], in test [6], in test [7] and in test [8] was inactive.

For the compound `O=C(/C=C/c1ccc(Cl)c(Cl)c1)NCCCCCN1CCC(CCNC(=O)/C=C/c2ccc(Cl)c(Cl)c2)CC1`, the growth inhibition was 56% (active) in test [1] and 101% (active) in test [4]. Further, the inhibition in test [2] is 68% (active); in test [3] it was -5%. In addition, the result in test [5], in test [6], in test [7] and in test [8] was inactive.

For the origin of these results see PubChem BioAssay.
